Common to all, as to assay: PBM binding z-score (relative to random genomic background probes); higher = stronger binding; sequences stand for … in GC…GCGATTGACAGCGTAGAATGAAGG
For test [1], the system named is RARb homodimer (NR concentration 270 nM). A digest of the protocol:
(§1)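 Probes were double-stranded and carried 34-nt variable regions with direct-repeat seeds, single-nucleotide variants, half-site ablations and random human genomic background sequences, printed on custom Agilent 4×180K protein-binding microarrays. Arrays were incubated 1 h with ligand-free nuclear receptor dimers in PBS pH 7.4, 2% milk, 0.02% Triton X-100, 1 mM DTT, 0.2 mg/mL BSA and 0.4 mg/ml salmon testes DNA. Antibodies against each partner (one per run) detected binding, and scanned fluorescence was regression-normalized. Binding z-scores use the random background probes as reference.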

The test system of test [2] is RARg:RXRa (NR concentration 270 nM, RXRa partner concentration 90 nM). A digest of the protocol:
as §1

Test [3] has as its system RARg homodimer (NR concentration 270 nM). A digest of the protocol: as §1
Test [4] relates to RXRa DBDmut IVT, anti-RXR (DBD mutation: RXRa K156A/R161A, NR concentration 90 nM). A digest of the protocol: as §1
The test system of test [5] is RXRa homodimer (NR concentration 180 nM). A digest of the protocol:
as §1

The test system of test [6] is THRa:RXRa (NR concentration 90 nM, RXRa partner concentration 90 nM). A digest of the protocol:
as §1

Test [7] concerns THRa homodimer (NR concentration 90 nM). A digest of the protocol:
as §1

Test [8] deals with VDR homodimer (NR concentration 270 nM). A digest of the protocol: as §1

For the sequence CCGACTGTGGCATAAGGTTACCATAAGCCAGCCC, the PBM binding z-score was found to be 1.24 in test [1]; 0.6 in test [2]; 0.353 in test [3]; 0.486 in test [4]; 0.923 in test [5]; 2.37 in test [6]. Also, the figures for the PBM binding z-score in test [7] and in test [8] were 1.7 and -0.189, respectively.
For CGTCCAAGGTCAAAGGTTAGTGAAGAGATGACGG, the PBM binding z-score turned out to be 4.34 in test [1]; 7.04 in test [2]; 6.48 in test [3]; 3.99 in test [4]; 8.4 in test [5]; 4.33 in test [6]. The PBM binding z-score in test [7] came out at 2.53; in test [8] it was 3.02.
TCCAGTAGGTTAGTCGGGGCATTCAGCCAACATA: the PBM binding z-score in test [1] came out at 0.924; in test [2], 0.125; in test [3], 0.158; in test [4], 1.18; in test [5], 0.345; in test [6] it was 1.19. Further, the PBM binding z-score in test [7] is 0.383; in test [8], 0.673.
For ATCGAAAGGTCGAAGGTGAGTATGCCCACCCGAA, the PBM binding z-score in test [1] is 2.54; in test [2], 4.34; in test [3], 3.76; in test [4], 1.32; in test [5], 5.13; in test [6], 2.04. For the same sequence, the results for the PBM binding z-score in test [7] and in test [8] were -0.289 and 0.413, respectively.
Consider ACAGACAGGTGATGAAGGTAACTCGGGCTATCAT, for which the PBM binding z-score in test [1] is 0.556; in test [2], 0.166; in test [3], 0.396; in test [4] it was -0.159; in test [5] it was 0.351; in test [6], 0.765. The PBM binding z-score in test [7] was 0.0589; in test [8], -0.217.
With GTTTACGGGTCAAAGGTTATAGCATGAATAGAAT, the PBM binding z-score is 3.41 in test [1]; 6.91 in test [2]; 5.26 in test [3]; 2.06 in test [4]; 9.23 in test [5]; 3.94 in test [6]. Besides, the results for the PBM binding z-score in test [7] and in test [8] were 0.0413 and 1.99, respectively.
As for CGTCAAAGTTCAAGGTAACGTCACAGAAAGCAGC, the PBM binding z-score in test [1] was found to be 4.13; in test [2], 5.4; in test [3] it was 6.15; in test [4], 4.55; in test [5] it was 4.78; in test [6] it was 3.12. Moreover, the PBM binding z-score in test [7] came out at 1.48; in test [8] it was 3.12.

The record behind these values is the supplement of paper PMC6555819.
